Source: PMC7819943, “Rice protein-binding microarrays: a tool to detect cis-acting elements near promoter regions in rice”
Over roughly 35,000 sequences, “fluorescence intensity (a.u.)” has its median near 10,000; the highest 2% begin near 52,000. The list comes from a sample in which the highest values are over-represented; it also holds similar and randomly drawn sequences.

Each sequence was assayed against T1, OsWOX13 (Oryza sativa, UniProt Q5QMM3 1-267) (assay: protein-binding microarray (RPBM); PBS, 2% BSA, 51.3 ng/ul salmon testes DNA, 50 uM zinc acetate, 200 nM TF, 25 C, 1 h; high values mean tight binding). Conditions: protein: recombinant; tags: N-terminal polyhistidine and DsRed monomer fusion (pET32a); label: CyDye5-dUTP incorporated in the synthesized complementary strand; 3' TTTTT single-stranded linker to array surface; dsDNA, one strand shown.
T1 sequence: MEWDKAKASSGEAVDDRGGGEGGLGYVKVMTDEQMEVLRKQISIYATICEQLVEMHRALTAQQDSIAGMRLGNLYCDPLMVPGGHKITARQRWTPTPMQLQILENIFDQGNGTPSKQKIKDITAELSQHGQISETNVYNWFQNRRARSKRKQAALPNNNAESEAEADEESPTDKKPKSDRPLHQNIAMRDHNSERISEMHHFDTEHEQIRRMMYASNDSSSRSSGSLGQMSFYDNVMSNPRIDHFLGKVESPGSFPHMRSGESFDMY
Method in brief: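 The binding signal is fluorescence intensity per feature, in arbitrary units, read on an Axon 4000B scanner. Polyhistidine- and DsRed-tagged transcription factors (N-terminal fusions) from E. coli BL21-CodonPlus were purified on Ni–NTA and applied at 200 nM for 1 h at 25 °C to a double-stranded, BSA-blocked custom Agilent array in buffer with 50 µM zinc acetate.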
In the case of “AATCAATTATAACCATTTTCTATTTAATTACCTCACGCACCGGAGTCACCTAGTGCAG”, the binding signal was 25700 fluorescence intensity (a.u.).
With “ATATAACAGTTTATTCACAAATTATTTTCCGTTTGCAAATCGGAGTCACCTAGTGCAG” the binding signal was 6830 fluorescence intensity (a.u.).
“ATTGACAAGATAGATTGTTGCCCAATTTTCGAAGATGCTCCGGAGTCACCTAGTGCAG” was tested, and the binding signal was 42000 fluorescence intensity (a.u.).
With “AATATTGATGCTTAAATTTCTTTCGAAGATCCTATGGAAGCGGAGTCACCTAGTGCAG” the binding signal was 3840 fluorescence intensity (a.u.).
“ATAAATTGATGCCCAATTTTCGAAGATGCTCATAGGGGTGCGGAGTCACCTAGTGCAG” was tested, and the binding signal was 52500 fluorescence intensity (a.u.).
For “GTGATAATTTAGTTACTAAACATGTTGTGAAACTTTATCTCGGAGTCACCTAGTGCAG”, the binding signal was 3720 fluorescence intensity (a.u.).
“TCCATTTATCCCGATAATTTGTACTACATTTGTATAGGCCCGGAGTCACCTAGTGCAG” was tested, and the binding signal was 5670 fluorescence intensity (a.u.).
In the case of “GCTGACTGGATAAAATCTGATAAGCGTGAAGATGACCTTTCGGAGTCACCTAGTGCAG”, the binding signal was 21400 fluorescence intensity (a.u.).
In the case of “CACAATTCCTTCTAATTATTTGATAATCAAGTTTCTCCTTCGGAGTCACCTAGTGCAG”, the binding signal was 9620 fluorescence intensity (a.u.).
“GACCAACGGTGATTATTAACATGATCTATATCTATCTATCCGGAGTCACCTAGTGCAG” was tested, and the binding signal was 5820 fluorescence intensity (a.u.).
For “AACATTGATTAATATTGGTCAAAATATTTTCAACTCTAAACGGAGTCACCTAGTGCAG”, the binding signal was 19200 fluorescence intensity (a.u.).
With “CAGTGGATGATTAATATTGATTAATTATTATAATTGTTTTCGGAGTCACCTAGTGCAG” the binding signal was 39500 fluorescence intensity (a.u.).
For “GCTTACAATTAATGATTACCTTTTCATAAAGATTATTATTCGGAGTCACCTAGTGCAG”, the binding signal was 12400 fluorescence intensity (a.u.).
For “TTGATTGCAGATCAAATGCATGCAATAAGAATGGAGATGGCGGAGTCACCTAGTGCAG”, the binding signal was 19600 fluorescence intensity (a.u.).
“TTTAAGATGATCAGATTTCTAATTGCAGTTCACCTTAACTCGGAGTCACCTAGTGCAG” was tested, and the binding signal was 7420 fluorescence intensity (a.u.).
For “GTGATCACCCTTTGATTGACCCGCACCCGCATCCCTTTCCCGGAGTCACCTAGTGCAG”, the binding signal was 35500 fluorescence intensity (a.u.).
“TTTGATTGTTTCCATTTGCAATTTCTAAATACGAACCTGCCGGAGTCACCTAGTGCAG” was tested, and the binding signal was 57500 fluorescence intensity (a.u.).
“ATAATATATGATTAATTAAGTTTTAATTATTACAAACTTGCGGAGTCACCTAGTGCAG” was tested, and the binding signal was 37000 fluorescence intensity (a.u.).
For “CACATGCAAATTATCGTGCGTCTGTATGTGGCATGCTTGTCGGAGTCACCTAGTGCAG”, the binding signal was 4230 fluorescence intensity (a.u.).
In the case of “AAATTGACAAGATAGATCAATATATAATATATCACTACACCGGAGTCACCTAGTGCAG”, the binding signal was 10200 fluorescence intensity (a.u.).
With “AACTTGAAACAATTTGATTTTGACTAAAGTCAAAACGTCTCGGAGTCACCTAGTGCAG” the binding signal was 4710 fluorescence intensity (a.u.).
In the case of “CCCGATTGACAAGCTGACTCAGCATGGAGGGACCCACATGCGGAGTCACCTAGTGCAG”, the binding signal was 37700 fluorescence intensity (a.u.).
With “AATCCTAATTATAAGATTTAAGACCTTTCTCTTCACTTCACGGAGTCACCTAGTGCAG” the binding signal was 9800 fluorescence intensity (a.u.).
“TATAATTGAATAAATTTTCATATTATATTTATCTTGTGTTCGGAGTCACCTAGTGCAG” was tested, and the binding signal was 63100 fluorescence intensity (a.u.).
With “GCAATTTGATTTGGCCTGTATATTATTATGTGCAGGGTTCCGGAGTCACCTAGTGCAG” the binding signal was 13800 fluorescence intensity (a.u.).
“ATGGGCCACGGGCCCACGGACCATACGCATAGGATTCAACCGGAGTCACCTAGTGCAG” was tested, and the binding signal was 59500 fluorescence intensity (a.u.).
“AGTGATTAGTGAAGCAAAGGAAGACGACGAGTGACACGAGCGGAGTCACCTAGTGCAG” was tested, and the binding signal was 21900 fluorescence intensity (a.u.).
In the case of “ATTGATTGATCAAGACTGCATGGCAATACTCGACGTGCTGCGGAGTCACCTAGTGCAG”, the binding signal was 64800 fluorescence intensity (a.u.).
In the case of “TGTATTGCCTAATTAATTTTATGCGCCTTTAATTTACTGCCGGAGTCACCTAGTGCAG”, the binding signal was 16800 fluorescence intensity (a.u.).
With “GATTAAGATTTTATCCGATTGATGATGCGCCGTAGCAGTGCGGAGTCACCTAGTGCAG” the binding signal was 8650 fluorescence intensity (a.u.).
In the case of “TGCCATTGTCAATCTCTCTGCTCTCCTCATGTAACTGATGCGGAGTCACCTAGTGCAG”, the binding signal was 3180 fluorescence intensity (a.u.).
For “CACTAATTGATCAATTGCACAACAAATTGCTTGAATAACGCGGAGTCACCTAGTGCAG”, the binding signal was 59900 fluorescence intensity (a.u.).
“CTAGATGATTGGCTATCATCACCTGTTCACAATCTTATGTCGGAGTCACCTAGTGCAG” was tested, and the binding signal was 61900 fluorescence intensity (a.u.).
With “CCTAATTACGCCATGATTTGATAATATGATGCTACAATAACGGAGTCACCTAGTGCAG” the binding signal was 39600 fluorescence intensity (a.u.).
For “ATACACCAGTTGATTATAATGACAGTGATATTATGGTGGACGGAGTCACCTAGTGCAG”, the binding signal was 17800 fluorescence intensity (a.u.).
With “AGACAATTCAATAATTAATCTACACTTTCCTTCCGCACCTCGGAGTCACCTAGTGCAG” the binding signal was 5880 fluorescence intensity (a.u.).
In the case of “TAGTTAAATTTCCATTTAACTAGGGATAAATTAAATGGCTCGGAGTCACCTAGTGCAG”, the binding signal was 20200 fluorescence intensity (a.u.).
“TTCTAATTAATCACGCGTTAATGGACCGCTCCGTTTTCCGCGGAGTCACCTAGTGCAG” was tested, and the binding signal was 42300 fluorescence intensity (a.u.).
For “AATGAATTTAGATAGATATATATATCTAGATTCATTAGCACGGAGTCACCTAGTGCAG”, the binding signal was 7940 fluorescence intensity (a.u.).
For “CGAGATTGATTAGGACTCGGAATCGATCGGAGTCGGAGTACGGAGTCACCTAGTGCAG”, the binding signal was 54800 fluorescence intensity (a.u.).
In the case of “ATGTTGATTGTCTAAAATCACAGATTTAGCACATTATCGACGGAGTCACCTAGTGCAG”, the binding signal was 29800 fluorescence intensity (a.u.).
For “AATTAATCAGCCAATCACAATCTCTCAAACTACACGGACTCGGAGTCACCTAGTGCAG”, the binding signal was 35500 fluorescence intensity (a.u.).
